Consider 38 molecules from the antibiotic and cytotoxicity screens of Wong et al. (2023).

In all, about 39,000 compounds went through this assay and about 3,300 (8.5%) were called active. The sample as a whole holds a higher share of actives than the screen did.

The assay relates to HepG2. As to the kind of experiment: cytotoxicity call (relative viability < 0.9). As to conditions: 10 µM.
In the case of `C#CCOC(=O)[C@@H]1[C@@H](C(=O)O)[C@@H]2C=C[C@@H]1C2`, the cytotoxicity call was “inactive”. For `CS(=O)(=O)N1C[C@H]2CN(Cc3ccncc3)C(=O)[C@@H]2C1`, the cytotoxicity call is “inactive”.

Regarding `C[C@@H]1CCCCO[C@@H](CN(C)Cc2ccccc2)[C@@H](C)CN([C@@H](C)CO)C(=O)c2cc(NC(=O)Nc3ccc(F)cc3)ccc2O1`, the cytotoxicity call is “inactive”. Regarding `C[C@H](NC(=O)[C@@H](Cc1ccc2ccccc2c1)NC(=O)[C@@H](C)N)C(=O)N[C@@H](Cc1c[nH]c2ccccc12)C(=O)N[C@H](Cc1ccccc1)C(=O)N[C@@H](CCCCN)C(N)=O`, the cytotoxicity call is “inactive”. As for `COc1ccc2c3c(n(c2c1)C)[C@H](CO)N(CC1CCCC1)C[C@]13CCN(CC1)C(=O)Nc1ccccc1`, the cytotoxicity call was “inactive”. For the molecule `C[C@H]1CCCCO[C@@H](CN(C)C(=O)C2CCCCC2)[C@@H](C)CN([C@@H](C)CO)C(=O)c2cc(NC(=O)Nc3ccc(F)cc3)ccc2O1`, the cytotoxicity call is “active”. As to `C[C@@H]1CN([C@@H](C)CO)C(=O)c2cc(NC(=O)Nc3cccc4ccccc34)ccc2O[C@@H](C)CCCCO[C@H]1CN(C)CC1CCCCC1`, the cytotoxicity call was “active”. For `C[C@H]1CN([C@@H](C)CO)C(=O)c2cc(C#Cc3ccccc3)cnc2O[C@@H]1CN(C)S(=O)(=O)c1ccccc1F` the value was “inactive”; for `Cc1ccc(S(=O)(=O)N(C)C[C@H]2Oc3ccc(NC(=O)CCCN(C)C)cc3C(=O)N([C@H](C)CO)C[C@H]2C)cc1`, “inactive”; for `C[C@H](NC(=O)C[C@H]1C[C@@H]2c3cc(NC(=O)Nc4ccc(C(F)(F)F)cc4)ccc3O[C@@H]2[C@H](CO)O1)c1ccccc1`, “inactive”. As for `C[C@@H]1CN([C@@H](C)CO)C(=O)c2cc(NC(=O)Cc3ccccc3)ccc2O[C@@H](C)CCCCO[C@@H]1CN(C)C(=O)CCC(F)(F)F`, the cytotoxicity call was “inactive”. For `C[C@@H]1CCCCO[C@H](CN(C)C(=O)c2ccncc2)[C@@H](C)CN([C@H](C)CO)C(=O)c2cc(NC(=O)C3CCCCC3)ccc2O1`, the cytotoxicity call was “inactive”.

`C[C@@H]1CCCCO[C@H](CN(C)C(=O)NC2CCCCC2)[C@@H](C)CN([C@@H](C)CO)C(=O)c2cc(NC(=O)NC3CCCCC3)ccc2O1`: the cytotoxicity call was “inactive”. In the case of `COc1ccc(S(=O)(=O)Nc2ccc3c(c2)C(=O)N([C@H](C)CO)C[C@@H](C)[C@H](CN(C)C(=O)Nc2cccc4ccccc24)OCCCC[C@@H](C)O3)cc1`, the cytotoxicity call is “inactive”. For `O=C(NCCCN1CCOCC1)[C@@H]1[C@@H](CO)[C@@H]2Cn3c(ccc(C4=CCCCC4)c3=O)[C@H]1N2`, the cytotoxicity call was “inactive”. The same measure for `Cc1ccc(S(=O)(=O)N(C)C[C@H]2Oc3ccc(NS(=O)(=O)c4ccc(F)cc4)cc3CC(=O)N([C@@H](C)CO)C[C@H]2C)cc1`: “inactive”; for `C[C@@H]1CCCCO[C@@H](CN(C)C(=O)Nc2ccc(C(F)(F)F)cc2)[C@H](C)CN([C@H](C)CO)C(=O)c2cc(NS(=O)(=O)c3ccccc3)ccc2O1`: “active”; for `Cc1ccc(S(=O)(=O)N[C@@H](Cc2ccccc2)C(=O)NCCn2cc(C(=O)NO)nn2)cc1`: “inactive”. With `C[C@@H]1CN([C@H](C)CO)C(=O)c2cc(Br)cnc2O[C@@H]1CN(C)Cc1ccc2c(c1)OCO2`, the cytotoxicity call was “inactive”. As for `Cl.Nc1c2c(nc3ccccc13)CCCC2`, the cytotoxicity call was “active”. For `O=C(C[C@@H]1CC[C@H]2[C@@H](COC[C@H](O)CN2C(=O)Nc2ccc(F)cc2)O1)NCCCN1CCOCC1` the value was “inactive”; for `O=c1nc2[nH][nH]cc-2c(=O)[nH]1`, “inactive”. For `CC(C)NC(=O)Nc1ccc2c(c1)CC(=O)N([C@H](C)CO)C[C@H](C)[C@@H](CN(C)S(=O)(=O)c1ccc(Cl)cc1)O2` the value was “inactive”; for `COc1ccc(NC(=O)Nc2ccc3c(c2)C(=O)N([C@@H](C)CO)C[C@@H](C)[C@@H](CN(C)S(=O)(=O)c2ccc(OC)cc2)OCCCC[C@H](C)O3)cc1`, “inactive”. With `Cc1noc(C)c1S(=O)(=O)Nc1ccc2c(c1)CC(=O)N([C@@H](C)CO)C[C@H](C)[C@H](CN(C)S(=O)(=O)c1ccc(F)cc1)O2`, the cytotoxicity call was “inactive”. Take `CC(C)NC(=O)N(C)C[C@@H]1Oc2ccc(NC(=O)CCCN(C)C)cc2C(=O)N([C@H](C)CO)C[C@@H]1C`: the cytotoxicity call was “inactive”. In the case of `C[C@H](CO)N1C[C@H](C)[C@H](CN(C)Cc2ccncc2)Oc2c(NS(=O)(=O)c3ccc(F)cc3)cccc2C1=O`, the cytotoxicity call is “inactive”. `COc1ccc(C#Cc2cnc3c(c2)C(=O)N([C@H](C)CO)C[C@H](C)[C@H](CN(C)C(=O)NC(C)C)O3)cc1OC`: the cytotoxicity call was “inactive”. For `C[C@H](CO)N1C[C@H](C)[C@H](CN(C)C(=O)c2ccccc2)OCCCC[C@H](C)Oc2ccc(NS(=O)(=O)c3cccs3)cc2C1=O` the value was “inactive”.

Take `Cc1noc(C)c1NC(=O)Nc1ccc2c(c1)C(=O)N([C@H](C)CO)C[C@@H](C)[C@@H](CN(C)Cc1ccc(Cl)c(Cl)c1)OCCCC[C@H](C)O2`: the cytotoxicity call is “active”. With `C[C@@H]1CN([C@@H](C)CO)C(=O)c2cccc(NC(=O)Nc3ccc(C(F)(F)F)cc3)c2O[C@H]1CN(C)C(=O)NC1CCCCC1`, the cytotoxicity call is “active”. For `CCC(=C(c1ccccc1)c1ccc(OCCN(C)C)cc1)c1ccccc1.O=C(O)CC(O)(CC(=O)O)C(=O)O`, the cytotoxicity call is “inactive”.

Regarding `C[C@@H]1CN([C@@H](C)CO)C(=O)c2ccccc2-c2ccccc2CO[C@H]1CN(C)Cc1ccccc1C(F)(F)F`, the cytotoxicity call is “inactive”.

For `COc1ccc(NC(=O)N(C)C[C@@H]2OCCCC[C@@H](C)Oc3ccc(NC(=O)Nc4cccc5ccccc45)cc3C(=O)N([C@H](C)CO)C[C@@H]2C)cc1`, the cytotoxicity call was “inactive”.

With `CC(C)NC(=O)Nc1ccc2c(c1)C(=O)N([C@H](C)CO)C[C@H](C)[C@@H](CN(C)S(=O)(=O)c1cn(C)cn1)OCCCC[C@H](C)O2`, the cytotoxicity call is “inactive”. For `COC(=O)c1ccc(Cn2cc(C(=O)NO)nn2)o1` the value was “inactive”; for `COc1cc2ccnc(CCCN)c2cc1OC`, “inactive”; for `C[C@H](CO)N1C[C@H](C)[C@H](CN(C)C(=O)CN2CCOCC2)Oc2ncc(C3=CCCCC3)cc2C1=O`, “inactive”.
